3CLpro inhibitor: SARS-CoV 3CLpro protease inhibition; P0C6X7; recombinant SARS-CoV 3CLpro, quenched FRET peptide cleavage; inhibition, % at 6 µM; 290,000 compounds, 0.14% hits; AID 1706; in the data active = inhibition above about 12%
BoNT-F LC inh: blocks Botulinum neurotoxin F light chain protease; Multiplex microsphere protease cleavage assay, flow cytometry; inhibition, % at 10 µM; 360,000 compounds, 0.22% hits; in the data active = inhibition above about 35%, passing the limit was not always enough; inconclusive = no clear call, values can overlap the other calls; also: plate controls were buffer without enzyme for full effect and enzyme alone for no effect
BoNT A protease: inhibitors of Botulinum neurotoxin A light chain protease; inhibition, % at 10 µM; multiplex microsphere protease substrate cleavage, flow cytometry; 360,000 compounds, 0.17% hits; AID 588499; also: plate controls were buffer without enzyme for full effect and enzyme alone for no effect
DUSP3 inh: inhibitors of human VHR1 phosphatase (DUSP3); P51452; recombinant VHR phosphatase, pNPP absorbance; inhibition, % at 13.3 µM; 290,000 compounds, 0.52% hits; in the data active = inhibition above about 50%
Anthrax LF inh2: anthrax lethal factor protease inhibition | P15917 | multiplex microsphere protease cleavage assay, LF | inhibition, % at 10 µM | 360,000 compounds, 0.12% hits | AID 588501; also: plate controls were buffer without enzyme for full effect and enzyme alone for no effect
Target sequence (P15917 whole entry, looked up): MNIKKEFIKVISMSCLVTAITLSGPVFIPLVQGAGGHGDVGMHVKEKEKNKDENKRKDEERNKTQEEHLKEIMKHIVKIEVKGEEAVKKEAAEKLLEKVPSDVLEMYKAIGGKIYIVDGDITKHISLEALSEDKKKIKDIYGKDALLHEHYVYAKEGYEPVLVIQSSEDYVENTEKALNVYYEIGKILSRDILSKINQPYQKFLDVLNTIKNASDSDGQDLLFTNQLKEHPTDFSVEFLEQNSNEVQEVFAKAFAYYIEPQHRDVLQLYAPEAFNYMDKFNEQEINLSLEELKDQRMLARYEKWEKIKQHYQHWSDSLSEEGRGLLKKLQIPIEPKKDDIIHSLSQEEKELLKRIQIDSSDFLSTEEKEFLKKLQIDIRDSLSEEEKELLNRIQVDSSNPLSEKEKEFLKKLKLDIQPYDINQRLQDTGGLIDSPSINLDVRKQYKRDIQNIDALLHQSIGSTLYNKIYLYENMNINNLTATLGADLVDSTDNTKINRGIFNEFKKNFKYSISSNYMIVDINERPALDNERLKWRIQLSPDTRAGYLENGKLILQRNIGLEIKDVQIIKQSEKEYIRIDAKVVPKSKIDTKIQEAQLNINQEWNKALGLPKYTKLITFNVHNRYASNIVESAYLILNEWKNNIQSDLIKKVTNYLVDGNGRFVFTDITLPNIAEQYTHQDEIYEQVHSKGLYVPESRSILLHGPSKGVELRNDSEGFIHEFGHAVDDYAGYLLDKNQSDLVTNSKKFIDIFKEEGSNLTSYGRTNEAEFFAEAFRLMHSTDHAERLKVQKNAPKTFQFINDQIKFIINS
Bead autofluor: flagged as autofluorescent in microsphere protease counterscreen; compound autofluorescence counterscreen, microsphere flow cytometry; stronger effect = higher value; fluorescence intensity (test concentration not listed); 360,000 compounds, 3.1% hits; in the data active = fluorescence intensity above about 16000; inconclusive = no clear call, values can overlap the other calls
* marks the source's active call; other numbers are inactive results; ? = inconclusive; / = not tested or not shown. This is a sample that favours compounds with a hit; in the whole collection about 3.9% have one here. Rule as the data show it, unless noted: active = inhibition above about 30%; inconclusive = no clear call, values can overlap the other calls; inactive = below that.

SMILES | 3CLpro inhibitor | BoNT-F LC inh | BoNT A protease | DUSP3 inh | Anthrax LF inh2 | Bead autofluor
O=C(O)c1ccc(CSc2nnc(COc3ccccc3)o2)cc1 | -2 | 7 | 2 | -13 | 1 | 4864
O=C(O)CC1S/C(=N\N=C2CCCCCC2)N(c2ccccc2)C1=O (configuration not stated) | 4 | 3 | 0 | 21 | -2 | 3664
COc1ccc(OC)c(CN2CCN(C(=O)CN3C(=O)NC4(CCCC4)C3=O)CC2)c1 | / | 6 | 2 | / | -5 | 4018
COc1ccc(C(=O)Nc2sc(C)c(C)c2CN2CC(C)OC(C)C2)cc1 (configuration not stated) | 0 | -2 | 0 | 0 | -1 | 2132
COc1ccccc1NC(=O)c1ccccc1-c1nc(-c2ccccc2OC)no1 | 5 | -6 | -5 | 20 | -4 | 21774*
CC(=O)O[C@@H](Cc1ccc(O)cc1)C(=O)CC(C)C | / | 2 | 1 | / | -5 | 5791
CCSc1nnc(NC(=O)c2csc3c2CCC(C)C3)s1 (configuration not stated) | 1 | -1 | 0 | 2 | -2 | 10092
Cc1c(NC(=O)CSc2nccn2C)c(=O)n(-c2ccccc2)n1C | 3 | 0 | ? | 29 | -1 | 16417*
O=C(c1sc2ccccc2c1Cl)N(Cc1ccccc1Cl)C1CCS(=O)(=O)C1 (configuration not stated) | 8 | 2 | 0 | 14 | 0 | 22430*
F[B-](F)(F)c1cc2ccccc2s1 | / | -5 | 0 | / | 2 | 3557
CSc1cccc(CNC(=O)C2CCC(=O)N(CCc3ccccc3)C2)c1 (configuration not stated) | / | -5 | 0 | / | 0 | 3578
O=C(Nc1sc2c(c1C(=O)O)CCCC2)c1cccs1 | 7 | -3 | -1 | 32 | -2 | 24122*
Cc1nc(NCCC(C)C)c2nnn(Cc3ccccc3)c2n1 | -3 | -4 | -3 | 15 | -8 | 3719
COc1ccc(NC(=O)c2cccnc2)c(OC)c1 | 3 | 2 | ? | 11 | -1 | 20616*
Cc1ccc(CN2CCN(/N=C/c3ccc(O)c(O)c3)CC2)cc1 | -8 | -1 | 1 | 28 | 17 | 3261
CC(C)(C)NS(=O)(=O)c1ccc(CCC(=O)Nc2ccc3c(c2)OCCO3)cc1 | 3 | -4 | -1 | 51* | -2 | 2373
O=C(Oc1c(CN2CCOCC2)cc(Cl)c2cccnc12)c1cccs1 | 9 | -6 | -1 | 52* | 0 | 3987
CC(C)(C)Cc1nnc(NC(=O)CCc2ccccc2)s1 | -2 | ? | 0 | -2 | -8 | 2957
CC1CCCCC1NC(=O)CN(C)S(=O)(=O)c1ccc2c(c1)CCC(=O)N2 (configuration not stated) | -1 | -4 | 2 | -6 | 0 | 5539
O=C(C(Br)=Cc1ccccc1)c1ccccc1 | / | -4 | 0 | / | -2 | 3059
Cn1c(SCC(N)=O)nnc1-c1cnccn1 | 3 | -5 | -1 | -20 | -4 | 4360
Cc1onc(-c2c(F)cccc2Cl)c1C(=O)NCCCN1CCOCC1 | 1 | 1 | ? | 7 | 2 | 20261*
O=C(NCc1cccc(C(F)(F)F)c1)C1CCCN(c2ncccn2)C1 (configuration not stated) | 1 | 0 | ? | 4 | -5 | 22625*
CS(=O)(=O)c1ccc2nc(NC(=O)CCNC(=O)c3ccc(Cl)cc3)sc2c1 | / | ? | -2 | / | -8 | ?
COc1ccccc1NC(=O)Cc1csc(NC(=S)Nc2ccccc2)n1 | 7 | -5 | -2 | 12 | 1 | 20382*
SMILES | 3CLpro inhibitor | BoNT-F LC inh | BoNT A protease | DUSP3 inh | Anthrax LF inh2 | Bead autofluor
O=C(CCSc1nnc2ccccn12)Nc1ccc(F)cc1 | 1 | 2 | 0 | 6 | 1 | 23399*
CN1CCN(c2ccc(CNC(=O)C3Cc4c(-c5ccc(Cl)cc5)ccnc4O3)cc2)CC1 (configuration not stated) | / | -8 | 0 | / | 3 | 2993
CC1(C)NC(=O)N(CC(O)COc2ccccc2C(=O)Nc2ccccc2)C1=O (configuration not stated) | 1 | -6 | -3 | 3 | -2 | 23718*
CCn1cc(C(=O)NCC(OC)OC)c(=O)c2cc(S(=O)(=O)N(C)C3CCCCC3)ccc21 | 5 | 1 | -1 | 1 | 0 | 5941
COC(=O)Nc1ccc(S(=O)(=O)Nc2cccc3ccccc23)cc1 | 3 | 0 | ? | 22 | -9 | 21995*
O=C(CCc1nnc2n(Cc3ccc(F)cc3)c(=O)c3ccccc3n12)N1CCN(c2ccccn2)CC1 | 0 | 1 | 0 | 13 | -1 | 5161
CN1C(=O)C(Cc2nc3ccccc3c(=O)n2-c2ccccc2)c2ccccc21 (configuration not stated) | -6 | 2 | ? | 30 | -1 | 19805*
Cc1ccc(-c2nc3ccccc3c(=O)n2-c2cccnc2)cc1 | -2 | -1 | 0 | 4 | 1 | 1934
COc1cc2c(cc1OC)C(=O)C(Br)CC2 (configuration not stated) | / | -8 | 0 | / | -7 | 3673
CCN(CC)S(=O)(=O)c1ccc2nc(SC)sc2c1 | 4 | 1 | 2 | 24 | 0 | 18930*
O=C(CSc1ncnc2c1oc1ccccc12)Nc1cccc(Cl)c1 | -1 | -7 | -7 | 18 | 1 | 21833*
COc1ccc(C2=NOC(COc3ccc4c(C)cc(=O)oc4c3)C2)c(OC)c1 (configuration not stated) | 0 | -24 | -8 | -1 | ? | 3880
CC1=CC(=O)C=CC1=Nc1ccc(N(C)C)cc1 | / | -22 | -1 | / | -23 | 5150
O=C(CNC(=S)N(Cc1ccccc1)Cc1cccnc1)NCCN1CCOCC1 | 4 | 0 | 0 | 23 | 1 | 3925
CCCCOc1nc(N)nc(-c2ccccc2)n1 | 0 | -3 | 0 | 14 | 0 | 22127*
COc1ccccc1NCC(=O)N/N=C/c1cccnc1 | -1 | -3 | -3 | 2 | -2 | 23032*
CCSc1nnc(NC(=O)c2csc3c2CCCC3)s1 | -2 | 1 | 0 | -6 | -1 | 22354*
O=C(CSc1n[nH]c(-c2ccco2)n1)N1c2ccccc2Sc2ccccc21 | -3 | 2 | 2 | -4 | -3 | 22111*
CCOC(=O)c1ccc(N=Cc2c(O)n(-c3ccccc3F)c(=S)[nH]c2=O)cc1 | -3 | 3 | 0 | -3 | 0 | 10675
COc1cccc(/C=C2\SC(=O)N(CC(=O)NC3CCS(=O)(=O)C3)C2=O)c1 (configuration not stated) | -6 | -1 | -1 | 60* | -2 | 6051
O=C(Oc1c(CN2CCOCC2)cc(Cl)c2cccnc12)c1ccc(F)cc1 | 3 | 0 | 2 | -14 | -4 | 22240*
O=C(CNS(=O)(=O)c1ccc(Br)cc1)N1CCOCC1 | 1 | 0 | 0 | 10 | -2 | 22354*
O=C(NCCC1=CCCCC1)C1CCCN(S(=O)(=O)c2ccc(F)cc2)C1 (configuration not stated) | 1 | -7 | 0 | 13 | -4 | 2538
